According to PubChem BioAssay AID1542 (National Center for Advancing Translational Sciences (NCATS), 2009):
Inconclusive results are not listed. Calls come from the whole dose curve; as a rule, active = well fitted curve in the direction sought with a large enough effect; inconclusive = small, poorly fitted or top-dose-only effect, or effect the other way, or another doubt; inactive = no such curve, though single readings can be large or run the other way.

Biological target: Pyruvate kinase PKM (Homo sapiens) (UniProt P14618)
Sequence (P14618 whole entry, looked up, canonical isoform): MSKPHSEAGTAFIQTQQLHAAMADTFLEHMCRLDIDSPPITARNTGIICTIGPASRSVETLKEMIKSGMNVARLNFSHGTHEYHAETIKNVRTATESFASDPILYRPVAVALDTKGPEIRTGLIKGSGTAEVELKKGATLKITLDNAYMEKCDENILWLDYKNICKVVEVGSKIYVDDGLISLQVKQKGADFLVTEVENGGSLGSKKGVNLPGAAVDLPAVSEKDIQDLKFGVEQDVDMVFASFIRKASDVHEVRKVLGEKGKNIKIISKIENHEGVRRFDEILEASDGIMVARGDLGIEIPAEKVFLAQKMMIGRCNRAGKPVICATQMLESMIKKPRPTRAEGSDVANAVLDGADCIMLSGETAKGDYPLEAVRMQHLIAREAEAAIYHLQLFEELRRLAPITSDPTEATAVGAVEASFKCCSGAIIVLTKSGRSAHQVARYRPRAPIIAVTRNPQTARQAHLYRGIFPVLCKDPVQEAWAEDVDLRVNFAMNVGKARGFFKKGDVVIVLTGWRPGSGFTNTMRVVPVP
Experiment: Secondary assay for Activators of Human Pyruvate Kinase M1 isoform
Settings: purified hPK-M1, LDH-coupled NADH fluorescence kinetic; series mostly up to 57.5 µM; activity change, positive = activation: at the top concentration
Text: Confirmatory assay NIH Chemical Genomics Center [NCGC] Matthew G. Vander Heiden, M.D., Ph.D. [Harvard Medical School, 77 Avenue Louis Pasteur, Boston, MA 02115] NCGC Assay Overview: Human pyruvate kinase […] (hPK-M1)enzyme was supplied as a highly purified (>95% pure) preparation from Harvard Medical School and a secondary assay was used to evaluate compounds. This assay couples the formation of pyruvate from hPK-R using lactate dehydrogenase (LDH) and NADH. The depletion of NADH is followed in a fluorescent-based kinetic assay that follows the formation of pyruvate to lactate, as catalyzed LDH. Pyruvate kinase substrates, PEP and ADP, were present in the assay at 0.1 mM and 4 mM respectively. In this kinetic assay initial rates were determined by following the fluorescence of NADH depletion.
NCGC Assay Protocol Summary: Three uL of substrate mix (final concentration, 50 mM Tris-Cl pH 8.0, 200 mM KCl, 15 mM MgCl2, 0.1 mM PEP, 4.0 mM ADP, and 0.2 mM NADH) was dispensed into black-solid 1536 well plates. 23 nL of compounds were delivered by a pin tool and 1 uL of enzyme mix (final concentrations, 10 nM hPK-M1 and 1 uM of LDH) was added. Plates were immediately placed in ViewLux (Perkin Elmer) and NADH fluorescence was determined at 30 second exposure intervals for between 3 and 6 minutes. Data were normalized to the uninhibited controls.

Activity change, positive = activation, inactive:
Cc1cc2c(s1)c1cnn(Cc3cccc(F)c3)c(=O)c1n2C 14.8%, O=S(=O)(NC1CCN(S(=O)(=O)c2ccc3c(c2)OCCO3)CC1)c1c(F)cccc1F -0.701%, O=C(O)c1cc(F)c(S(=O)(=O)N2CCN(S(=O)(=O)c3ccc4c(c3)OCCO4)CC2)cc1F 19.7%, O=S(=O)(c1ccc2c(c1)OCCO2)N1CCN(S(=O)(=O)c2c(F)cccc2F)CC1 8.24%, CCOC(=O)/C=C/c1cc(F)c(S(=O)(=O)N2CCN(S(=O)(=O)c3ccc4c(c3)OCCO4)CC2)cc1F -2.46%, COC/C=C/c1cc(F)c(S(=O)(=O)N2CCN(S(=O)(=O)c3ccc4c(c3)OCCO4)CC2)cc1F -14.8%, O=S(=O)(c1ccc2nc(Cl)c(Cl)nc2c1)N1CCN(S(=O)(=O)c2c(F)cccc2F)CC1 17.4%, COCCCc1cc(F)c(S(=O)(=O)N2CCN(S(=O)(=O)c3ccc4c(c3)OCCO4)CC2)cc1F -12%, Cc1cc2c(s1)c1cnn(Cc3ccccc3F)c(=O)c1n2Cc1ccccc1F 21.1%, O=S(=O)(c1ccc2c(c1)OCCO2)N1CCN(S(=O)(=O)c2ccc3nc(Cl)c(Cl)nc3c2)CC1 28.8%, O=c1[nH]c2ccc(S(=O)(=O)N3CCN(S(=O)(=O)c4c(F)cccc4F)CC3)cc2[nH]c1=O -22%, O=S(=O)(NCC1CN(S(=O)(=O)c2c(F)cccc2F)C1)c1ccc2c(c1)OCCO2 -5.12%, O=C(c1c(F)cccc1F)N1CCN(S(=O)(=O)c2ccc3c(c2)OCCO3)CC1 9.03%, C[C@@H]1CN(S(=O)(=O)c2c(F)cccc2F)CCN1S(=O)(=O)c1ccc2c(c1)OCCO2 12%, Cc1nc2ccc(S(=O)(=O)N3CCN(S(=O)(=O)c4c(F)cccc4F)CC3)cc2s1 11.1%, Cn1ccc2cc(S(=O)(=O)N3CCN(S(=O)(=O)c4c(F)cccc4F)CC3)ccc21 14.4%, CC(C)c1cc2c(s1)c1cnn(Cc3ccccc3F)c(=O)c1n2C 2.22%, Cc1cc2c(s1)c1cnn(Cc3ccc(C(F)(F)F)cc3F)c(=O)c1n2C 9.47%, Cc1cc2c(s1)c1cnn(Cc3ccc(F)cc3)c(=O)c1n2C 7.03%, C=Cc1cc(F)c(S(=O)(=O)N2CCN(S(=O)(=O)c3ccc4c(c3)OCCO4)CC2)cc1F -7.75%, Cn1c2cc(S(C)(=O)=O)sc2c2cnn(Cc3ccccc3F)c(=O)c21 23.4%, C[C@H]1CN(S(=O)(=O)c2ccc3c(c2)OCCO3)CCN1S(=O)(=O)c1c(F)cccc1F 14.6%, Cn1c2cc(C(=O)O)sc2c2cnn(Cc3ccccc3F)c(=O)c21 -11.8%, O=S(=O)(NC1CCC(NS(=O)(=O)c2c(F)cccc2F)CC1)c1ccc2c(c1)OCCO2 (stereo not given) 3.43%, Cc1cc2c(s1)c1cnn(Cc3cccc(Cn4ncc5c6sc(C)cc6n(C)c5c4=O)c3F)c(=O)c1n2C -9.29%, CS(=O)(=O)Nc1cccc(-c2cc(F)c(S(=O)(=O)N3CCN(S(=O)(=O)c4ccc5c(c4)OCCO5)CC3)cc2F)c1 -9.36%, Cc1cc2c(s1)c1cnn(Cc3c(F)c(F)cc(F)c3F)c(=O)c1n2C 9.56%, O=C(O)Cc1cc(F)c(S(=O)(=O)N2CCN(S(=O)(=O)c3ccc4c(c3)OCCO4)CC2)cc1F 19%, O=C(O)/C=C/c1cc(F)c(S(=O)(=O)N2CCN(S(=O)(=O)c3ccc4c(c3)OCCO4)CC2)cc1F -16.2%, CCOC(=O)CCc1cc(F)c(S(=O)(=O)N2CCN(S(=O)(=O)c3ccc4c(c3)OCCO4)CC2)cc1F -4.06%, Cc1cc2c(s1)c1cnn(Cc3ccc(Cl)cc3)c(=O)c1n2C -0.421%, O=C(N1CCc2ccc(S(=O)(=O)N3CCN(S(=O)(=O)c4ccc5c(c4)OCCO5)CC3)cc2C1)C(F)(F)F -17.2%, O=S(=O)(c1ccc2c(c1)OCCO2)N1CCN(S(=O)(=O)c2cc(F)c(Br)cc2F)CC1 -15.8%, Cc1cc2c(s1)c1cnn(Cc3c(F)cccc3Cl)c(=O)c1n2C 12.7%, Cc1cc2c(s1)c1cnn(Cc3ccccc3F)c(=O)c1n2C 1.47%, O=S(=O)(c1ccc2c(c1)OCCO2)N1CCN(S(=O)(=O)c2ccccn2)CC1 -9.53%, COc1ccc(S(=O)(=O)N2CCN(S(=O)(=O)c3ccc4c(c3)OCCO4)CC2)cc1 -6.87%, O=C(O)CCc1cc(F)c(S(=O)(=O)N2CCN(S(=O)(=O)c3ccc4c(c3)OCCO4)CC2)cc1F 2.14%, COC(=O)c1cc(F)c(S(=O)(=O)N2CCN(S(=O)(=O)c3ccc4c(c3)OCCO4)CC2)cc1F -0.231%, O=S(=O)(c1ccc2c(c1)OCCCO2)N1CCN(S(=O)(=O)c2c(F)cccc2F)CC1 4.66%
